D3 ag = agonists of human D3 dopamine receptor; P35462; D3R DiscoveRx beta-arrestin cells, luminescence, 90 min; max activation, %; 410,000 compounds, 0.58% hits; in the data active = max activation above about 30%; note: 0% is about no effect
Target sequence (P35462 whole entry, looked up): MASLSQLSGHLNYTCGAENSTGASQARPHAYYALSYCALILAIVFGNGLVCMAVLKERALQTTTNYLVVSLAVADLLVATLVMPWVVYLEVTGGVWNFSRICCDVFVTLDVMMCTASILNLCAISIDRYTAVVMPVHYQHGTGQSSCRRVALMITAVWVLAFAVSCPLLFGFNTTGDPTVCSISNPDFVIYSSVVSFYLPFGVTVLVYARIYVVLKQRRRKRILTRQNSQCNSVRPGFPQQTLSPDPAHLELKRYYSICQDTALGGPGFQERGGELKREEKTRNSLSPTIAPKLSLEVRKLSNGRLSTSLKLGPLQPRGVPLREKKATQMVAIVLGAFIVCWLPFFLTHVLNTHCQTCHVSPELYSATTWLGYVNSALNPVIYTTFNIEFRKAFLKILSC
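Agonist mode: compounds and dopamine controls were applied to plated cells for 90 min at 37 degrees C after an overnight attachment at 1500 cells/well. Luminescent read-out followed 30 - 60 minutes at room temperature with DiscoveRx detection reagent.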
KB-3-1 tox = kills parental KB-3-1 adenocarcinoma cells; KB-3-1 viability, CellTiter-Glo ATP luminescence, 72 h; Potency, µM (titrated, usually from 46.1 µM), most hits filed as cytotoxic; 400,000 compounds, 1.4% hits; AID 1347075; note: potency is the fitted concentration of half-maximal effect; % is set by controls: 0 for no effect and ±100 for the full control effect; nearly all actives have a fitted effect of over 60% in size
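KB-3-1 parental drug-naive adenocarcinoma cells in DMEM/10% FBS, incubated 72 h at 37 C with pin-transferred compounds across a concentration series. Viability by CellTiter-Glo luminescence; concentration-response curves fitted after normalization.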
DRD3 antagonist = blocks the human D3 dopamine receptor. 360,000 compounds, 2.5% hits. max response, negative = inhibition, %. D3R cells, DiscoveRx beta-arrestin luminescence, antagonist mode; active compounds read low. P35462; in the data active = max response below about -50%; inconclusive = no clear call, values can overlap the other calls; note: % is set by controls: 0 for no effect and ±100 for the full control effect
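Cells plated overnight at 1500 cells/well, then exposed to library compounds with dopamine controls for 90 minutes at 37 degrees C. DiscoveRx reagent added for 30–60 minutes at room temperature; luminescence read, quantitative HTS format.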
KB-V1 MDR tox = KB-V1 MDR subline cytotoxicity. KB-V1 MDR cells viability, CellTiter-Glo, 72 h. Potency, µM (titrated, usually from 46.1 µM), most hits filed as cytotoxic. 400,000 compounds, 3.4% hits. AID 1347076; note: potency is the fitted concentration of half-maximal effect; % is set by controls: 0 for no effect and ±100 for the full control effect; nearly all actives have a fitted effect of over 60% in size
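KB-V1, DMEM (no phenol red) + 10% FBS; cpd pin-transferred, titration series; 72 h, 37 degrees C; CellTiter-Glo, luminescence. Data normalized, curve-fit.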
SW480 rereplic = inducers of DNA re-replication in SW480 colon cancer cells | SW480 DNA re-replication, Hoechst DNA content imaging, 48 h | Potency, µM (doses to about 46.1 µM), inactives show top-dose re-replication activation, hits mostly activators | 340,000 compounds, 1.8% hits; note: potency is the fitted concentration of half-maximal effect; % of control where 0% means no effect; nearly all actives have a fitted effect of over 55% in size
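Per well, 250 cells were exposed to pinned compound for 48 hr. Nuclear DNA was visualised with Hoechst (40 min, 37 C) and total object intensity recorded by fluorescence scanning.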
MCF10A rerep = DNA re-replication induction in MCF 10a cells. MCF 10A DNA re-replication, Hoechst nuclear intensity, 48 h. Potency, µM (top dose mostly 46.1 µM), without a hit: at the top dose activity, positive = re-replication, actives largely listed as activators. 350,000 compounds, 2.9% hits; note: potency is the fitted concentration of half-maximal effect; % of control where 0% means no effect; nearly all actives have a fitted effect of over 50% in size
The depositor's hits bear a star; i = inactive; ? = inconclusive; / = no result given; [ ] = remark or other dose. Sampled rows, rich in hits. Any-hit rate of the full collection: about 8.9%. Unless noted, calls come from the whole dose curve; as a rule, active = well fitted curve in the direction sought with a large enough effect; inconclusive = small, poorly fitted or top-dose-only effect, or another doubt; inactive = no such curve, though single readings can be large; an effect the other way counts as inactive or inconclusive.

SMILES	D3 ag	KB-3-1 tox	DRD3 antagonist	KB-V1 MDR tox	SW480 rereplic	MCF10A rerep
COc1ccc(OC)c(/C=C/C(=O)N2CCN(S(=O)(=O)c3ccc(C)cc3C)CC2)c1	-1.6	?	0.0	3.66µM*	13.6%	4.1%
COc1cccc(N2CC(NC(=O)c3cccc(OC)c3OC)CC2=O)c1 (stereo unspecified)	3.8	/	/	/	/	/
Cc1ccc(-c2nnc(N3CCN(C(=O)CN4CCOCC4)CC3)c3ccccc23)cc1	0.2	i	-24.2	13µM*	0.9%	7.6%
Cc1ccc(C)c(NC(=O)Cn2cc(S(=O)(=O)c3ccc(F)cc3)c(=O)c3cc(F)ccc32)c1	2.2	i	/	?	/	/
CCOc1ccc(CNC(=O)c2ccc3nc(Cc4ccc(OC)cc4)oc3c2)cc1OC	-1.4	i	/	i	/	/
CC(C)OCc1cc(CN2CCN(c3cccc(C(F)(F)F)c3)CC2)c(O)c2ncccc12	-14.3	/	/	/	/	/
COc1ccc(C2=Nc3ccc(Br)cc3C(c3ccccc3)N2CC(=O)NN)cc1 (stereo unspecified)	-15.8	i	-92.8*	i	?	-32.9%
N#Cc1c(Nc2ccccc2C(F)(F)F)s[nH]c1=O	-11.1	i	?	i	?	18.4µM*
Cc1ccc(C(=O)COC(=O)C(CC(C)C)NC(=O)C2CCC(C)CC2)cc1 (stereo unspecified)	-2.6	i	/	i	/	/
CC(=O)Oc1ccc(C(=O)Nc2ccccc2C(=O)N2CCCC2)cc1	7.0	i	-8.0	i	16.9%	7.8%
Nc1cc(N)c(OCC(F)(F)F)cc1OCC(F)(F)F	6.5	i	-56.4*	i	6.2%	-4.1%
C[C@H](CO)N1C[C@H](C)[C@@H](CN(C)C(=O)Nc2ccc(C(F)(F)F)cc2)Oc2c(NC(=O)Nc3ccc4c(c3)OCO4)cccc2C1=O	-11.6	i	-9.4	i	2.3%	28.2%
Cc1oc(-c2cccc(Cl)c2)nc1Cn1c(SCc2ccccc2F)nc2ccncc21	-24.0	i	/	i	/	/
CCOC(=O)c1c(C)[nH]c(C)c1C(=O)CSc1nc2ccccc2c(=O)n1-c1ccc(C)cc1	1.2	i	-7.1	i	-7.0%	-1.1%
CCn1c(=O)cc(OCC(=O)N2CCN(c3cccc(Cl)c3)CC2)c2ccccc21	-2.1	i	/	i	/	/
O=C1NC(=O)/C(=C/c2cccc3ccccc23)S1	3.5	i	5.3	i	-0.2%	7.5%
CCC12CN(C(=O)c3ccc(C)cc3)CC(CC)(CN(C(=O)c3ccc(C)cc3)C1)C2=O	1.9	i	-6.7	5.17µM*	?	2.0%
Cc1ccc(NC(=O)c2ccc(-n3c(C)nnc3C)cc2)cc1F	-11.8	i	/	i	/	/
CCCCCCN1CCN(C2CN(Cc3cn(Cc4ccc(Cl)cc4)nn3)S(=O)(=O)C2)CC1 (stereo unspecified)	-7.8	i	?	i	/	/
Cc1ccc(Nc2nc(N)nc(-c3oc4ccccc4c3C)n2)cc1	3.9	0.184µM*	-14.3	?	?	?
COc1ccc(NC(=O)CCCS(=O)(=O)c2nc(-c3ccccc3OC)cc(C(F)(F)F)n2)c(OC)c1	-6.3	i	/	?	/	/
CC1(C)Cc2nc3sc4c(=O)n(Cc5ccccc5)cnc4c3cc2CS1	0.7	i	-65.5*	8.2µM*	-6.5%	?
CN(C)CCN(C(=O)CCS(=O)(=O)c1ccccc1)c1nc2c(F)cccc2s1	-19.4	i	-22.2	i	-12.6%	2.2%
CCCCNC(=O)c1ccc2c(c1)N=C(CC)c1ccccc1S2	-12.1	?	/	18.4µM*	/	/
COc1ccc(/C=C/C(=O)N(CC(C)C)CC(C)C)cc1Br	0.3	i	9.7	20.6µM*	?	?
SMILES	D3 ag	KB-3-1 tox	DRD3 antagonist	KB-V1 MDR tox	SW480 rereplic	MCF10A rerep
CCOC(=O)c1[nH]c(C)c(C(=O)Nc2ccccc2C)c1C	-4.2	?	-29.6	i	?	3.66µM*
COc1cc(OC)c2c(-c3cccc(-c4ccc(OC)c(F)c4)c3)cc(=O)oc2c1	-19.5	0.92µM*	0.1	i	1.46µM*	?
CC(=O)c1cccc(NC(=S)NCc2ccccc2)c1	-0.9	i	-0.9	i	-10.0%[9.22 µM]	-3.6%
Cc1cc(N)ncc1[N+](=O)[O-]	5.7	i	8.5	i	-5.9%	0.4%
Cn1c(=NC(=O)c2ccco2)sc2ccccc21	3.6	?	7.3	16.4µM*	-1.6%	-0.5%
Cc1ccccc1C(=O)N1CCN(c2ccc([N+](=O)[O-])c(NCc3cccnc3)c2)CC1	8.8	i	0.0	4.11µM*	-0.9%	3.6%
Cc1ccc(OCC(O)Cn2c(=N)n(Cc3ccccc3)c3ccccc32)cc1 (stereo unspecified)	2.1	i	2.4	16.4µM*	?	?
Cc1nc2ccc3nc(NC(=O)c4ccc5c(c4)OCCO5)sc3c2s1	-4.9	i	-16.9	i	-7.3%	-1.3%
CCC1=Nc2cc(C(=O)NCCN3CCOCC3)ccc2Sc2ccc(C)cc21	0.5	i	-6.9	i	?	-1.8%
Cc1cccc(CNC(=O)c2cc3cc(S(=O)(=O)N4CCCCC4)ccc3n2C)c1	-5.0	/	/	/	/	/
COc1cccc(N2CCN(C(=O)c3cnc4c(-c5ccccc5)c(C)nn4c3C)CC2)c1	12.2	i	/	i	/	/
CC1CCN(CCc2nc3cc(NC(=O)NC4CCCCC4)ccc3n2C)CC1	-28.3	i	-85.5*	i	-8.1%	2.5%
CCC(=O)N1CCc2cc(OC)c(OC)cc2C1COc1ccc(C(=O)OC)cc1 (stereo unspecified)	4.9	i	-16.7	i	11.2%	24.1%
Cc1ccc(NC(=O)c2ccc(OC(=S)N3CCOCC3)cc2)cc1	0.2	i	20.8	6.51µM*	-1.0%	2.0%
CC(=O)SCC(=O)N=c1sc2cc(F)ccc2n1C	45.8*	i	59.9	i	2.3%	?
CCCCc1ccc(Nc2ncnc3c2cnn3-c2ccc(C)cc2)cc1	-2.9	i	/	i	/	/
CC(=O)Nc1ccc(S(=O)(=O)N(CC(=O)O)Cc2ccccc2)cc1	2.5	i	-20.1	i	-2.5%[9.22 µM]	-1.7%
Clc1ccc(OCCCCCN2CCCC2)c(Br)c1	-14.1	i	-51.9*	?	?	14.5%

Assay outcomes: PubChem BioAssay, National Center for Advancing Translational Sciences (NCATS)
